High-throughput results (PubChem)
The list is not random: actives were taken first. Their share in the collection is about 2.2%.
GLP1R cytotox = cytotoxic in the GLP-1 receptor inverse agonist counter-screen | HEK293 cAMP-luciferase reporter cells, luminescence, 24 h | Potency, µM (top dose mostly 38.3 µM), for the others: at the highest dose activity change, negative = inhibition, hits mostly inhibitors | actives 0.13% (n = 410,000) | AID 624418;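 further: loss of luciferase light is scored as toxicity; potency means the concentration at half of the fitted maximal effect; on the % scale 0 is the no-effect control and ±100 the full control effect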
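MLSMR compounds, 24 hr on cells at 37 deg C/5% CO2; luminescence after luciferase reagent (12 min RT). Inhibition counted as the undesired cytotoxic outcome.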
GLP-1R agonist = GLP-1 receptor (human) agonism | HEK293 GLP-1R CRE-luciferase, luminescence, 4-6 h; cells express a hypersensitive GLP-1R form | actives 0.007% (n = 380,000) | Potency, µM (top dose mostly 45.6 µM), inactives show at the top dose activation, hits mostly activators | P43220 | AID 624172; further: potency means the concentration at half of the fitted maximal effect; % of control where 0% means no effect
Target sequence (P43220 whole entry, looked up): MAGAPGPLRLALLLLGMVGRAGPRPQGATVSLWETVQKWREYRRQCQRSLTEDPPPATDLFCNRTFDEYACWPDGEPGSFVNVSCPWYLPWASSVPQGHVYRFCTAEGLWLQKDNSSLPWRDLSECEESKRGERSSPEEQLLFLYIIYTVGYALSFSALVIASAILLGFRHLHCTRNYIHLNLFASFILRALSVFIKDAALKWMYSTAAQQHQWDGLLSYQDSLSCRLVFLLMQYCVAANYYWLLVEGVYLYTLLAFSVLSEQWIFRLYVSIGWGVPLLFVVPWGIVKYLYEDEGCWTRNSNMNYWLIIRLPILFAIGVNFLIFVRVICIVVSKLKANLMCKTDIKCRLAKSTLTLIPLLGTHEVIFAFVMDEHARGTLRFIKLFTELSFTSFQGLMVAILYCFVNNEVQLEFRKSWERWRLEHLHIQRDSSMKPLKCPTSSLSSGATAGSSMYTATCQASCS
CCT modulator = cytosolic chaperonin activity modulation. purified chaperonin ATPase assay, HTRF ADP detection, 30 min. activity change, % (test concentration not listed), hits read low. actives 0.3% (n = 360,000). AID 651819; in the data active means activity change below about -30%; further: on the % scale 0 is the no-effect control and ±100 the full control effect
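First, chaperonin was dispensed at 40 nM or 20 nM final depending on batch activity. Next, compounds were pinned at 76 uM and ATP added at 10 uM. After 30 min at 37 °C, ADP detection reagents ran 30 min at ambient temperature.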
uPA generation = blocks generation of uPA at the cell surface; Potency, µM (titrated, usually from 38.3 µM), for the others: at the top dose activity change, negative = inhibition, most hits filed as inhibitors; AID 540303; cell surface uPA generation assay, qHTS; actives 0.31% (n = 330,000); active means well fitted inhibition curve with a large enough effect; inconclusive means small, poorly fitted or top-dose-only effect; inactive means no such curve, though single readings can be large or run the other way; tested in mouse RAW 264.7 cells; further: potency means the concentration at half of the fitted maximal effect; on the % scale 0 is the no-effect control and ±100 the full control effect; nearly all actives have a fitted effect of over 55% in size
GLP1R inv ag = acts as inverse agonist at human GLP-1 receptor; P43220; HEK293 GLP-1R CRE-luciferase, luminescence, 24 h; GLP-1R form is constitutively active; Potency, µM (doses to about 38.3 µM), for inactives: top-dose activity change, negative = inhibition, hits mostly inhibitors; actives 1.6% (n = 410,000); AID 624417; further: potency means the concentration at half of the fitted maximal effect; on the % scale 0 is the no-effect control and ±100 the full control effect; nearly all actives have a fitted effect of over 55% in size
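Seeding at 200 cells/uL, 12 h culture, 24 hr compound treatment, then luciferase reagent and a luminescence read; cells are HEK293 stably expressing a constitutively active GLP-1R plus cAMP-responsive luciferase.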
MmCpn inh = inhibitors of Methanococcus maripaludis chaperonin TRiC (MmCpn) | actives 0.031% (n = 330,000) | Potency, µM (doses to about 76.9 µM), for inactives: at the top dose activity, negative = inhibition, actives largely listed as inhibitors | purified Mm-Cpn ATPase, ADP Transcreener TR-FRET | AID 504842; further: potency means the concentration at half of the fitted maximal effect; on the % scale 0 is the no-effect control and ±100 the full control effect; nearly all actives have a fitted effect of over 80% in size
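Purified archaeal chaperonin (25 nM final) was preincubated with compound for 10 min at 37°C, then ATP (10 uM final) was added for 30 min at 37°C in Tris pH 7.4/KCl/MgCl2/DTT buffer. ADP was quantified by HTRF Transcreener TR-FRET.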
The depositor's hits bear a star; ? = inconclusive; · = no result given; [ ] = dose if it differs, or a comment. Unless noted, the call rests on the fitted dose curve; in most records, active means well fitted curve in the direction sought with a large enough effect; inconclusive means small, poorly fitted or top-dose-only effect, or another doubt; inactive means no such curve, though single readings can be large; an effect the other way counts as inactive or inconclusive.

SMILES	GLP1R cytotox	GLP-1R agonist	CCT modulator	uPA generation	GLP1R inv ag	MmCpn inh
COc1ccc(C)cc1N/C(N)=N/c1nc(C)cc(C)n1	-12.0%	-6.8%	1.5	-5.5%	-7.9%	6.6%
COc1cc(C(=O)NC2CC(=O)N(c3cccc(F)c3)C2)cc(OC)c1OC (centres undefined)	-4.5%	·	·	·	4.6%	·
COc1ccccc1C(=O)Nc1nc2cc3c(cc2s1)OCO3	1.2%	6.9%	1.8	-2.5%	36.3%	-2.3%
O=C1NN=C(c2ccccc2)CC1c1ccc(Cl)cc1Cl (centres undefined)	-7.1%	12.2%	1.1	-3.9%	7.94µM*	-0.9%
O=C(Nc1ccc(Cl)cc1)Nc1ccc(Cl)c(C(F)(F)F)c1	·	-3.7%	·	·	·	·
Cc1c(C(=O)Oc2ccc(Cl)cc2)n(C)oc1=O	-14.1%	5.8%	1.3	-5.8%	20.9%	1.7%
Cc1ccccc1OCC(=O)Nc1cccc(S(=O)(=O)NC2=NCCCCC2)c1	-9.8%	2.4%	0.9	-3.1%	-23.2%	-7.8%
Cc1ccccc1N(CC(=O)NC1CCCC1)C(=O)CS(=O)CC(=O)Nc1ccc2c(c1)OCO2 (centres undefined)	-16.6%	-5.6%	0.3	-4.7%	5.9%	-0.4%
O=C(Nc1ccc(S(=O)(=O)N2CCOCC2)cc1)c1cc(-c2cc(Cl)ccc2O)n[nH]1	?	-5.0%	0.2	?	3.55µM*	2.5%
Cc1ccc2c(c1)N(C(=O)N1CCC(C(=O)NCCc3ccc(Cl)cc3)CC1)CC(C)O2 (centres undefined)	-6.6%	·	·	·	5.8%	·
COc1cc2oc3cc(C#Cc4ccc(N)cc4)ccc3c(=O)c2cc1OC	77.8%	-3.3%	-0.5	3.98µM*	-45.5%	·
Cc1ccc(NC(=O)Nc2nnc(SCC(=O)N3CCCCC3)s2)cc1	0.1%	·	·	·	-21.3%	·
COc1cc2nc(N3CCN(c4cc(C)ccc4C)CC3)nc(N)c2cc1OC	?	-7.9%	1.2	-17.3%	5.01µM*	0.9%
O=C(Nc1ccc(NC(=O)c2cccs2)c(Cl)c1)c1ccco1	-6.5%	14.2%	-0.5	1.6%	-18.6%	3.1%
CCCCN1C(=S)NC[C@@H]1Cc1cccc2ccccc12	?	14.2%	0.4	6.3%	?	1.1%
COc1ccc(NC(=O)c2cc3c(=O)n(Cc4cccnc4)ccc3nc2C)c(OC)c1	-1.1%	·	·	·	11.4%	·
COc1ccccc1Nc1nc(NCc2ccco2)c2ccccc2n1	?	7.8%	-1.1	4.2%	?	2.1%
NS(=O)(=O)c1ccc(NC(=O)Nc2ccc(S(N)(=O)=O)cc2)cc1	12.2%	0.3%	-1.5	1.7%	-0.3%	-3.3%
O=C(NCC(c1cccs1)S(=O)(=O)c1cccs1)c1ccccc1 (centres undefined)	-9.4%	·	·	·	-8.6%	·
O=C(COc1ccccc1F)Nc1ccc2nc(SCC(=O)N3CCOCC3)sc2c1	-10.9%	·	·	·	15.0%	·
CN(C)CC/C=C1/c2cc(F)ccc2Sc2ccc(Cl)cc21	?	5.8%	0.0	1.7%	10µM*	·
CCOc1ccccc1NC(=O)c1nc(S(=O)(=O)Cc2ccccc2)ncc1Cl	-24.3%	-8.5%	-2.1	3.16µM*	-25.8%	-2.0%
O=C(CSc1ncnc2c1nnn2Cc1ccccc1)NC1CCCC1	-3.2%	-1.6%	-0.3	-0.7%	-17.4%	?
COc1ccc(CCc2ccc3ccccc3n2)cc1	-7.3%	22.9%	0.0	3.1%	10µM*	·
Cc1ccccc1C(=O)NC1CCN(Cc2ccccc2)CC1	1.2%	2.0%	-1.2	-0.4%	2.0%	-2.4%
SMILES	GLP1R cytotox	GLP-1R agonist	CCT modulator	uPA generation	GLP1R inv ag	MmCpn inh
Cc1ccc(S(=O)(=O)N2CCN(C(=O)CSc3ncc(C(F)(F)F)cc3Cl)CC2)cc1	3.9%	-16.4%	-0.4	3.2%	10µM*	0.1%
Cc1nnc(SCC(=O)NC23CC4CC(CC(C4)C2)C3)n(N)c1=O	11.0%	-1.2%	-41.8*	3.0%	37.1%	0.3%
CCOC(=O)c1nc2sc3c(c2c(=O)n1C(C)C(=O)OCC)CCCC3 (centres undefined)	17.9%	26.3%	-0.7	1.7%	1.26µM*	0.9%
COc1cc(NC(=O)CC2C(=O)N(c3ccc(Cl)cc3)C(=O)N2Cc2cccs2)cc(OC)c1 (centres undefined)	-16.2%	·	·	·	?	·
N#C/C(=C(/O)c1ccc(Br)s1)c1nc2ccccc2[nH]1	-2.5%	-2.2%	-1.8	3.55µM*	?	-23.8%
CC1(C)SC(=S)N(NC(=O)Nc2cccc3ccccc23)C1N(O)C(=O)Nc1ccccc1 (centres undefined)	-22.1%	-12.0%	1.6	-1.7%	11.2µM*	-2.8%
Cc1ccc(/C=N\Nc2nc3ccc(Cl)cc3[nH]2)o1	-28.0%	-12.8%	-4.4	-9.2%	5.01µM*	-3.2%
Cc1nn(C)cc1/C=N\NC(=O)Cc1ccc([N+](=O)[O-])cc1	2.4%	0.1%	-3.9	-1.6%	6.7%	0.0%
COc1ccc(N(Cc2cccs2)C(=O)COc2cccc(Cl)c2)cc1	2.1%	·	·	·	14.1µM*	·
Clc1cccc(CSc2nnc(C3CCNCC3)o2)c1	-11.8%	·	·	·	?	·
CN1CCC(N(C)S(=O)(=O)c2ccc(NC(=O)COc3ccc(Br)cc3Cl)cc2)CC1	?	-8.1%	-3.3	-10.3%	2µM*	2.1%
Cc1ccc(NC2=Nc3ccccc3CS2)cc1	-9.8%	-17.6%	-1.0	-7.4%	6.31µM*	0.0%
Cc1cccc(CS(=O)(=O)c2ncc(Cl)c(C(=O)NCc3ccc4c(c3)OCO4)n2)c1	-8.3%	-15.4%	-6.4	?	8.91µM*	-0.6%
Cc1cccc(-n2ncc3c(N4CCN(c5ccccc5)CC4)ncnc32)c1	1.0%	·	·	·	7.5%	·
Cc1ccc2occ(CC(=O)Nc3c(C(=O)Nc4ccc(Cl)cc4)oc4ccccc34)c2c1	-7.9%	·	·	·	?	·
CCO/C=C/C(O)(CNC(=O)c1ccc(C(C)(C)C)cc1)C(F)(F)F (centres undefined)	-17.5%	-2.5%	-0.1	7.2%	8.91µM*	1.9%
COCCNc1nc(NCC2CCCCC2)c2sc(-c3ccccc3)cc2n1	?	-2.2%	1.3	·	?	·
CCOC(=O)CNC(c1ccccc1)c1cc(Br)ccc1NC(=O)c1cccc(Cl)c1 (centres undefined)	1.5%	·	·	·	8.91µM*	·
CC1Cc2ccccc2N1C(=S)NC(=O)c1ccc(Cl)cc1Cl (centres undefined)	?	-15.4%	-2.0	?	10µM*	-0.9%
